Experiment [1] in a line: Caspase-3/7 induction in CHO-K1 cells by small molecules, qHTS assay (AID 1346980). Also: nearly all actives have a fitted effect of over 15% in size. The essentials: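 Wild-type CHO-K1 cells exposed to compounds for 17hr at 37 C, 5% CO2. Caspase-3/7 activity then measured by Caspase-Glo 3/7 luminescence after 30min at room temperature.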
On the technique in general: In qHTS, concentration-response curves come from the screen itself.

Experiment [2] is described as follows: Caspase-3/7 induction in HepG2 cells by small molecules, qHTS cell viability counter screen (AID 1346981). Also: nearly all actives have a fitted effect of over 30% in size. Also: potency is read from the fitted curve at half-maximal effect. Summed up: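 Viability determined by CellTiter-Fluor fluorescence in HepG2 wells also used for the luminescent Caspase-Glo 3/7 read. Compounds were present for 16 hr at 37 C, 5% CO2 before reagent addition.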
Experiment [3] addresses Nuclear receptor subfamily 1 group I member 2 (Homo sapiens) (UniProt O75469). In words: Human pregnane X receptor (PXR) small molecule agonists, qHTS assay (AID 1346982). Also: nearly all actives have a fitted effect of over 35% in size. Also: potency is read from the fitted curve at half-maximal effect. The essentials: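 Compound-induced hPXR transactivation of a CYP3A4 luciferase reporter was scored in HepG2 PXR-Luc cells over 24 hr at 37 C, 5% CO2, by luminescence.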
In experiment [4] the target is Acetylcholinesterase (Homo sapiens) (UniProt P22303). The experiment is described as follows: Acetylcholinesterase (AChE) small molecule antagonists: colormetric cell-based qHTS assay (AID 1347395; calls by dose curve; also: nearly all actives have a fitted effect of over 30% in size). The essentials:
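Homogeneous whole-cell format. SH-SY5Y cells seeded overnight, dosed with compound (30 min, 37 C, 5% CO2), then given DTNB/acetylthiocholine cocktail for 90 min at 37 C; colorimetric signal.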

Experiment [5] has the same target. In words: Acetylcholinesterase (AChE) small molecule antagonists: enzyme-based qHTS assay (AID 1347397; calls by dose curve; also: nearly all actives have a fitted effect of over 55% in size). The conditions noted are these: Potency: AChE enzyme activity inhibition. The essentials:
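Recombinant human AChE (50 mU/mL) preincubated with compound 30 min at room temperature; acetylthiocholine plus DTNB then added, and thiocholine formation read colorimetrically after 10 min at room temperature. DMSO served as vehicle control.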

For experiment [6] the target is unchanged. In words: Acetylcholinesterase (AChE) small molecule antagonists: fluorescence cell-based qHTS assay (AID 1347398; calls by dose curve; also: nearly all actives have a fitted effect of over 50% in size). The note with it: Potency: AChE activity. Summed up:
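SH-SY5Y cells (2000/well), attached overnight, incubated with compound 30 min at 37 C. Acetylthiocholine plus Thiolite Green then added for 40 min at room temperature. Thiocholine fluorescence (Ex/Em 490/520 nm) reports cellular AChE activity.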

Experiment [7] shares this target. The experiment is described as follows: Acetylcholinesterase (AChE) small molecule antagonists: enzyme-based qHTS assay with human liver microsomes (AID 1347399; calls by dose curve; also: nearly all actives have a fitted effect of over 60% in size). The note with it: Potency: qHTS inhibition. Summed up:
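Recombinant human AChE (50 mU/mL in the enzyme mix) and human liver microsomes (0.25 mg/mL final) were preincubated with compound and NADPH (0.25 mg/mL final) for 30 min at 37 C. Acetylthiocholine/DTNB was then added; thiocholine was read colorimetrically after 10 min at room temperature.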

Experiment [8] concerns the target Cytochrome P450 2D6 (Homo sapiens) (UniProt P10635). In words: Cytochrome P450 Family 2 Subfamily D Member 6 (CYP2D6) small molecule antagonists: luciferase reporter qHTS assay (AID 1671196). Also: nearly all actives have a fitted effect of over 50% in size. Also: potency is read from the fitted curve at half-maximal effect. As to activity change, negative = inhibition: series mostly up to about 120 µM. Summed up: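 Each well received CYP2D6 with its proluciferin substrate and chemical, sat 10 min, then got NADPH regeneration solution for 1 h at room temperature. Luminescence in RLU served as the activity measure.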
(In general: In a reporter assay the amount or activity of a reporter protein is the signal.)

Experiment [9] deals with Cytochrome P450 2C19 (Homo sapiens) (UniProt P33261). In words: Cytochrome P450 Family 2 Subfamily C Member 19 (CYP2C19) small molecule antagonists: luciferase reporter qHTS assay (AID 1671197). Also: nearly all actives have a fitted effect of over 65% in size. Also: potency is read from the fitted curve at half-maximal effect. As to activity change, negative = inhibition: series mostly up to about 120 µM. The essentials:
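Enzyme-substrate mix with proluciferin substrate (P450-Glo CYP2C19 system) preincubated with compounds 10 min at room temperature; NADPH regeneration solution added, 37C for 1 h; detection reagent stops reaction, luminescence read after 20 min. Ketoconazole positive control.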

Experiment [10] concerns the target Cytochrome P450 2C9 (Homo sapiens) (UniProt P11712). The experiment is described as follows: Cytochrome P450 Family 2 Subfamily C Member 9 (CYP2C9) small molecule antagonists: luciferase reporter qHTS assay (AID 1671198). Also: nearly all actives have a fitted effect of over 50% in size. Also: potency is read from the fitted curve at half-maximal effect. As to activity change, negative = inhibition: series mostly up to about 120 µM. Summed up: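 P450-Glo proluciferin substrate with CYP2C9 enzyme; 10 min RT preincubation, then NADPH regeneration 1 h at 37C; luciferin detection reagent 20 min RT, luminescence in relative luminescence units.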

The target of experiment [11] is Cytochrome P450 1A2 (Homo sapiens) (UniProt P05177). The experiment is described as follows: Cytochrome P450 Family 1 Subfamily A Member 2 (CYP1A2) small molecule antagonists: luciferase reporter qHTS assay (AID 1671199). Also: nearly all actives have a fitted effect of over 50% in size. Also: potency is read from the fitted curve at half-maximal effect. As to activity change, negative = inhibition: series mostly up to about 120 µM. The essentials:
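Enzymatic CYP1A2 assay, human, luminescent: 10 min compound–enzyme–substrate preincubation, 1 h NADPH-dependent turnover, 20 min detection step, room temperature throughout. Reduced light indicates lower CYP1A2 activity.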

Experiment [12] deals with Voltage-gated inwardly rectifying potassium channel KCNH2 (Homo sapiens) (UniProt Q12809). In words: Human Ether-a-go-go-Related Gene (hERG) channel small molecule antagonists: fluorescence cell-based qHTS assay (AID 1671200). Summed up: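 Thallium served as the potassium surrogate; its influx into dye-loaded U2OS cells carrying the channel was measured by fluorescence over 2 min.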
Sequence of Voltage-gated inwardly rectifying potassium channel KCNH2 (Homo sapiens) (Q12809 whole entry, looked up): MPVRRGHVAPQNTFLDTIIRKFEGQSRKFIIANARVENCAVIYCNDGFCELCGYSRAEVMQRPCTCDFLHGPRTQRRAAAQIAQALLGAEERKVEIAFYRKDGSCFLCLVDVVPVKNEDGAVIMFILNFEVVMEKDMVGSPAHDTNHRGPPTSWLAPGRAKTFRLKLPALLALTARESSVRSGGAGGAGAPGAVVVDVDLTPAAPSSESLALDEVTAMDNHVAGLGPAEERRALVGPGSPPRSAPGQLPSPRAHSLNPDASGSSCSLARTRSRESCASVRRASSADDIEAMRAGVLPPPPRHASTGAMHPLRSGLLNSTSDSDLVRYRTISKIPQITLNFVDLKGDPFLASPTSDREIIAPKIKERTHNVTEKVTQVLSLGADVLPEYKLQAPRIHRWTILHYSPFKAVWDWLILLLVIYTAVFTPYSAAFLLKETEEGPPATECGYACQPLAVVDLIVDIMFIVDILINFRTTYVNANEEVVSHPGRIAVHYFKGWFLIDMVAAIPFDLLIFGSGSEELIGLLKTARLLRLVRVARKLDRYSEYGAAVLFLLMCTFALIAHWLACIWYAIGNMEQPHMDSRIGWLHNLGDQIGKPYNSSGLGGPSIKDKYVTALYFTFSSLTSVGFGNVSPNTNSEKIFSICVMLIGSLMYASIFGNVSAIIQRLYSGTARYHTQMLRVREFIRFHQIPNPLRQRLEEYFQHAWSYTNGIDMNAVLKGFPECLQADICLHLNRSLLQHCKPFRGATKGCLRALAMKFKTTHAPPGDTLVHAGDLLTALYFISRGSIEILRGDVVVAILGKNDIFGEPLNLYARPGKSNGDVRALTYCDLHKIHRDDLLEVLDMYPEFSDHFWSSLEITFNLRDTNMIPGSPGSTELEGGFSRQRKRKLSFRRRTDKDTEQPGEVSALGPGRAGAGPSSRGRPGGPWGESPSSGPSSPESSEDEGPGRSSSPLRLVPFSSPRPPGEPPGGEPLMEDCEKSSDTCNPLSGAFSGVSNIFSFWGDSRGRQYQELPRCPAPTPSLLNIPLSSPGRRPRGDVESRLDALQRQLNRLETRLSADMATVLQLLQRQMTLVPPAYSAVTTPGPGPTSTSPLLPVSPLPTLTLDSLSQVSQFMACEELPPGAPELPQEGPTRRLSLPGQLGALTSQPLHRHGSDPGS
(Block of hERG is tested as a sign of cardiac risk.)

Experiment [13] concerns the target Cytochrome P450 3A4 (Homo sapiens) (UniProt P08684). The experiment is described as follows: Cytochrome P450 Family 3 Subfamily A Member 4 (CYP3A4) small molecule antagonists: luciferase reporter qHTS assay (AID 1671201). The essentials:
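Relative luminescence units after 20 min with luciferin detection reagent served as read-out. Beforehand, CYP3A4 turned over a proluciferin substrate for 1 h at room temperature with NADPH regeneration, following 10 min compound preincubation.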

Experiment [14] has as its target Nuclear receptor subfamily 1 group I member 2 (Homo sapiens) (UniProt O75469). The experiment is described as follows: CYP3A4 induction through human pregnane X receptor (PXR) by small molecules, qHTS assay (AID 1346984). Also: nearly all actives have a fitted effect of over 40% in size. The essentials: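 Readings come from a luciferase reporter: DPX-2 cells, which are HepG2 cotransfected with PXR and a CYP3A4-promoter construct, were exposed to test compounds for 24 h at 37C before One-Glo detection.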

Experiment [15] shares this target. The experiment is described as follows: Human pregnane X receptor (PXR) activation by small molecules, qHTS assay (AID 1346985). Also: nearly all actives have a fitted effect of over 40% in size. Also: potency is read from the fitted curve at half-maximal effect. Summed up: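 DPX-2 cells (HepG2 co-transfected with a PXR response element and a CYP3A4-promoter luciferase construct) were seeded at 2,000 per well, rested 5 hr at 37C, then exposed to DMSO-dissolved compounds for 24 hr. Activation was read as luciferase luminescence.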

The values below come from PubChem BioAssay (Tox21).

Several values for one entry are separate records, joined by “and”; a condition that tells them apart may be missing. Identical values can stand only once. Inconclusive results are not listed. Some structures have more than one record in an assay (separate samples or runs), and their calls can disagree. Activity calls are given as the source filed them. Unless noted, calls follow the shape of the dose curve; as a rule, active = well fitted curve in the direction sought with a large enough effect in the repeat runs; inconclusive = weak or mixed curves; inactive = no such curve, though single readings can be large; an effect the other way counts as inactive or inconclusive.
% is scaled to controls: 0 for no effect and ±100 for the full control effect.

Sequence of Cytochrome P450 3A4 (Homo sapiens) (P08684 whole entry, looked up): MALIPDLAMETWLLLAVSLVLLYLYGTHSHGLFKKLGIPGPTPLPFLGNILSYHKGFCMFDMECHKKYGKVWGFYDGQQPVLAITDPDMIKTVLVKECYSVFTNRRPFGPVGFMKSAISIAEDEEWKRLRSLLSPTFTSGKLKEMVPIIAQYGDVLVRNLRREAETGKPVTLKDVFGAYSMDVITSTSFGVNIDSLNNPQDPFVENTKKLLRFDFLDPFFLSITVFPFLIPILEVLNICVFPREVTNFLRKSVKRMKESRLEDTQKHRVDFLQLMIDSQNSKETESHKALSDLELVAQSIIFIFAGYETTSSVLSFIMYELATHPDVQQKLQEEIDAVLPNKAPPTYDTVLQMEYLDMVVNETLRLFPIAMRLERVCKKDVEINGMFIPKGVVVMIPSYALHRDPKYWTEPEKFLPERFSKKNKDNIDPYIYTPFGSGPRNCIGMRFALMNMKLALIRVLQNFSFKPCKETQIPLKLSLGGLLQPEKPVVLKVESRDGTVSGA
Sequence of Nuclear receptor subfamily 1 group I member 2 (Homo sapiens) (O75469 whole entry, looked up): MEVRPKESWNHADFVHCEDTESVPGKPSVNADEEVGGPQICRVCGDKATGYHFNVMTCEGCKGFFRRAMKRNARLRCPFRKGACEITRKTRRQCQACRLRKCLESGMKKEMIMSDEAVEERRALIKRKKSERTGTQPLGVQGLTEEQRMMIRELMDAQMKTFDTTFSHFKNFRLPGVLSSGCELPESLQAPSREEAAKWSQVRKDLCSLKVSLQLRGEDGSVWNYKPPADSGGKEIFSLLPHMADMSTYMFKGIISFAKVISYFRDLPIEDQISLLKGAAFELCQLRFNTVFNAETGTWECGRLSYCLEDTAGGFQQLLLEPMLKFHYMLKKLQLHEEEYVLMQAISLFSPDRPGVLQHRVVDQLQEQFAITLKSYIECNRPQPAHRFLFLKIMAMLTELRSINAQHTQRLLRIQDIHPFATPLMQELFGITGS
Sequence of Cytochrome P450 2C9 (Homo sapiens) (P11712 whole entry, looked up): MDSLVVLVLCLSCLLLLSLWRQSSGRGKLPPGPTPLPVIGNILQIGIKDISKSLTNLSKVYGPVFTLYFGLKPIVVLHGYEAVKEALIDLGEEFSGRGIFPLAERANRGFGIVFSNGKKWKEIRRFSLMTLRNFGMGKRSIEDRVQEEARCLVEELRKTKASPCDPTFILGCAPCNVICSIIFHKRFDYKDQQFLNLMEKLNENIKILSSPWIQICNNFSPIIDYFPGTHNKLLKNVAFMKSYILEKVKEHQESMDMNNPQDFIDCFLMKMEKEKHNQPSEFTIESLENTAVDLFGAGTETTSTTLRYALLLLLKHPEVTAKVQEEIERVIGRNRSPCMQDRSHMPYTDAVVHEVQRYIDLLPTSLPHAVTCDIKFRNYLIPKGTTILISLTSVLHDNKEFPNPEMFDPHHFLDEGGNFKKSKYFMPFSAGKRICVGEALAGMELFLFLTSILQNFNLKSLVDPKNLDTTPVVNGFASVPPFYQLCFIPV
Sequence of Cytochrome P450 1A2 (Homo sapiens) (P05177 whole entry, looked up): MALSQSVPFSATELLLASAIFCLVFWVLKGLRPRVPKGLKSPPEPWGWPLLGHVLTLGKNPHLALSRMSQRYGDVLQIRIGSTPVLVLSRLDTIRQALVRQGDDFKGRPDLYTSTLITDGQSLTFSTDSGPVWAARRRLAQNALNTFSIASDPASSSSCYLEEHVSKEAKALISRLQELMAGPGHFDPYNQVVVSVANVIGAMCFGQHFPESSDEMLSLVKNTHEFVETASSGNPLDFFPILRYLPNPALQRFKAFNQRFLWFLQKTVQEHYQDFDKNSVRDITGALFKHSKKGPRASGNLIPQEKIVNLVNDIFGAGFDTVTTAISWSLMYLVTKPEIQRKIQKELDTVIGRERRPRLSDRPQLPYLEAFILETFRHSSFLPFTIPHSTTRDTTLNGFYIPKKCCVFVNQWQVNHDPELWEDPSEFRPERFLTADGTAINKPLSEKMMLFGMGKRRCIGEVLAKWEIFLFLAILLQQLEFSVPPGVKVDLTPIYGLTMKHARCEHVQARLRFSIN
Sequence of Acetylcholinesterase (Homo sapiens) (P22303 whole entry, looked up): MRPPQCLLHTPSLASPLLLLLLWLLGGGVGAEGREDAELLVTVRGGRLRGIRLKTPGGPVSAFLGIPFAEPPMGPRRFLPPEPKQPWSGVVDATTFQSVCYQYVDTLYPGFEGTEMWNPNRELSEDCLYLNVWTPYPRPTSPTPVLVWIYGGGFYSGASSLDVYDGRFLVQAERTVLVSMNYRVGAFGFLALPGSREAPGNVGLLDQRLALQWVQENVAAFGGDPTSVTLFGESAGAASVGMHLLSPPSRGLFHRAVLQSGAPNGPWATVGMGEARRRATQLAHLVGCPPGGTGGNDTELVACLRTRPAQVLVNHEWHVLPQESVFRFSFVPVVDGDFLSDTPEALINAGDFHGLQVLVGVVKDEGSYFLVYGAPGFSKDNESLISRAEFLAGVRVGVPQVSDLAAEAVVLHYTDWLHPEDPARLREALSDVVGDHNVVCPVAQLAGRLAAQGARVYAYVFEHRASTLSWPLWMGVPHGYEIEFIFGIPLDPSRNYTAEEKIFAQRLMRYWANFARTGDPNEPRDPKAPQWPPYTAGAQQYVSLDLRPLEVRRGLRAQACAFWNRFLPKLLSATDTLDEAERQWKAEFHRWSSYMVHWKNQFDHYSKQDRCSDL
Sequence of Cytochrome P450 2C19 (Homo sapiens) (P33261 whole entry, looked up): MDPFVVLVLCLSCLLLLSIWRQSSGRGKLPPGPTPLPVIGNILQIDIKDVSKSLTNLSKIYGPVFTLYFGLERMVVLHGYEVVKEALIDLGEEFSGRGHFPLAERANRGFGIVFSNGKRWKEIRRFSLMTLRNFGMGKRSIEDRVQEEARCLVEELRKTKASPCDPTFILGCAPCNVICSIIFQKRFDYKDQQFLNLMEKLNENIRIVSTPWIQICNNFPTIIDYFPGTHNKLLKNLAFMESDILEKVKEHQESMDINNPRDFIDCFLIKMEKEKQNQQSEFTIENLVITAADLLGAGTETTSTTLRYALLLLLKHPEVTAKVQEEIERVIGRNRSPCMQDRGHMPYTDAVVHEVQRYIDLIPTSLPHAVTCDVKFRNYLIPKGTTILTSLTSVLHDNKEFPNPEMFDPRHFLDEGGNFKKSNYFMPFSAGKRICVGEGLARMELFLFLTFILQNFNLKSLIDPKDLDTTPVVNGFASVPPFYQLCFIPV
Sequence of Cytochrome P450 2D6 (Homo sapiens) (P10635 whole entry, looked up): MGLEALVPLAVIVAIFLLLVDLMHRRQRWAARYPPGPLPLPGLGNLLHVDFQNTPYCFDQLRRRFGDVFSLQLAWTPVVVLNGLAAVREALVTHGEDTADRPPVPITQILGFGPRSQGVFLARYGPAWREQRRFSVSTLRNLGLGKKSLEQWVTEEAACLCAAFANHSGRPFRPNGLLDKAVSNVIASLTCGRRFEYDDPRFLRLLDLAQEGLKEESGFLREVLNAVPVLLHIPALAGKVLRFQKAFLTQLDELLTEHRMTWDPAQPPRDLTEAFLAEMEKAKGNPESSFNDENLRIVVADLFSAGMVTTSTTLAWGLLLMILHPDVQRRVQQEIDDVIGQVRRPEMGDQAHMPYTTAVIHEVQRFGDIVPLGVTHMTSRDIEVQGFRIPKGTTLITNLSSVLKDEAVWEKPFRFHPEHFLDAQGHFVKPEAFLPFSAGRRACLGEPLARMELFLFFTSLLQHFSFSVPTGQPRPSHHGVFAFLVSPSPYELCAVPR

Turning to `O=c1[nH]c(=O)[nH]c(=O)[nH]1`, the result in experiment [1] was inactive. For the same compound, the Potency entry in experiment [2], in [3], in experiment [4], in experiment [5], in experiment [6] and in experiment [7] was “inactive” throughout. The Potency result in experiment [9], in [10], in [11], in experiment [12] and in experiment [13] was “inactive” each time. Moreover, in experiment [8], the Potency was 63.2 µM (active) and inactive.
For `Clc1ccc(Cl)cc1`, the outcome in [1] and in experiment [14] was inactive. Besides, the Potency was 4.32 µM (active) and inactive in [2]; 1.93 µM (active) and inactive in [3]. Further, the Potency result in experiment [15], in experiment [4], in [5], in [6], in experiment [7] and in experiment [8] was “inactive” in each case. For the same compound, the Potency entry in experiment [9], in experiment [10], in experiment [11], in experiment [12] and in experiment [13] was “inactive” in each case.
As for `CN(N=O)c1ccccc1`, the call in experiment [1] was inactive. Besides, the Potency result in experiment [2], in [3], in [4], in experiment [5], in experiment [6] and in experiment [7] was “inactive” each time. For the same compound, the Potency result in experiment [8], in experiment [9], in experiment [10], in experiment [11], in experiment [12] and in [13] was “inactive” each time.
`CCC[N+](=O)[O-]`: in experiment [1], the compound was classed as inactive. The Potency result in [2], in experiment [3], in [4], in experiment [5], in [6] and in experiment [7] was “inactive” throughout. For the same compound, the Potency entry in [8], in [10], in experiment [11], in [12] and in [13] was “inactive” throughout. The Potency in experiment [9] was 27.8 µM (active).
Take `CCCN(CCC)c1c([N+](=O)[O-])cc(C(F)(F)F)cc1[N+](=O)[O-]`: the compound was called inactive in experiment [1]. Also, the Potency entry in experiment [2], in experiment [4], in experiment [5], in [6], in experiment [7] and in experiment [8] was “inactive” throughout. Besides, the Potency result in experiment [12] was “inactive”. Moreover, the Potency in experiment [3] was 30.6 µM (active); in experiment [9], 39.8 µM (active) and 35.6 µM (active); in experiment [10], 22.4 µM (active); in experiment [11], 20 µM (active).
Consider `C#CCN(C)[C@H](C)Cc1ccccc1`, for which the compound was classed as inactive in experiment [1] and in experiment [14]. For the same compound, the Potency result in experiment [2], in [3], in experiment [15], in experiment [4], in experiment [5] and in experiment [6] was “inactive” throughout. The Potency result in [7], in [10], in experiment [12] and in [13] was “inactive” throughout. For the same compound, the Potency in experiment [8] was 12.6 µM (active) and 17.4 µM (active); in [11], 17.8 µM (active) and inactive.
Consider `CC(C)=C[C@@H]1[C@@H](C(=O)OCc2coc(Cc3ccccc3)c2)C1(C)C`, for which the result in [1] and in experiment [14] was inactive. Moreover, the Potency result in [2], in experiment [4], in [5], in experiment [6], in experiment [7] and in experiment [8] was “inactive” in each case. Also, the Potency entry in experiment [12] and in experiment [13] was “inactive” each time. Also, the Potency in experiment [3] is 13.7 µM (active); in [15], 22.4 µM (active); in experiment [9], 10 µM (active) and 4.36 µM (active); in [10] it was 1.42 µM (active) and 5.49 µM (active); in experiment [11] it was 27.5 µM (active).
Regarding `C=C(C)CCl`, the compound was called inactive in experiment [1]. In addition, the Potency entry in [2], in experiment [3], in experiment [4], in [5], in experiment [6] and in experiment [7] was “inactive” throughout. In addition, the Potency entry in experiment [8], in [10], in experiment [12] and in experiment [13] was “inactive” in each case. The figures for the activity change, negative = inhibition in experiment [9] and in [11] were 3.29% [at 10.5 µM] (inactive) and -9.56% [at 10.5 µM] (inactive), respectively.
